Screening results from PubChem.
Tb PYK inh – T. brucei pyruvate kinase inhibition. 410,000 tested, 0.12% active. AID 624173. Potency, µM (doses to about 76.8 µM), for the others: top-dose activity, negative = inhibition, most hits filed as inhibitors. TbPYK enzyme, Kinase-Glo Plus ATP luminescence, 45 min; note: potency is the fitted concentration of half-maximal effect; nearly all actives have a fitted effect of over 50% in size
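Glycolytic pyruvate kinase of T. brucei was incubated with substrate, test compound and 130 uM ADP for 45 minutes at room temperature. Luminescent Kinase-Glo Plus signal was measured after 10 minutes.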
VACV mCherry inh – inhibitors of vaccinia virus infection (mCherry reporter signal) | Vaccinia virus mCherry reporter infection, fluorescence | Potency, µM (titrated, usually from 36.5 µM), for inactives: at the top dose activity change, negative = inhibition, hits mostly inhibitors | 310,000 tested, 0.63% active | AID 720579; calls by dose curve; tested in A549 cells; note: potency is the fitted concentration of half-maximal effect; nearly all actives have a fitted effect of over 35% in size
LmPK inhibitor – inhibitors of Leishmania mexicana pyruvate kinase; Q27686; purified LmPK, Kinase-Glo ATP luminescence, 1 h; Potency, µM (top dose mostly 57.5 µM), for the others: top-dose activity change, negative = inhibition, actives largely listed as inhibitors; 290,000 tested, 0.37% active; AID 1721; note: potency is the fitted concentration of half-maximal effect
Target sequence (Q27686 whole entry, looked up): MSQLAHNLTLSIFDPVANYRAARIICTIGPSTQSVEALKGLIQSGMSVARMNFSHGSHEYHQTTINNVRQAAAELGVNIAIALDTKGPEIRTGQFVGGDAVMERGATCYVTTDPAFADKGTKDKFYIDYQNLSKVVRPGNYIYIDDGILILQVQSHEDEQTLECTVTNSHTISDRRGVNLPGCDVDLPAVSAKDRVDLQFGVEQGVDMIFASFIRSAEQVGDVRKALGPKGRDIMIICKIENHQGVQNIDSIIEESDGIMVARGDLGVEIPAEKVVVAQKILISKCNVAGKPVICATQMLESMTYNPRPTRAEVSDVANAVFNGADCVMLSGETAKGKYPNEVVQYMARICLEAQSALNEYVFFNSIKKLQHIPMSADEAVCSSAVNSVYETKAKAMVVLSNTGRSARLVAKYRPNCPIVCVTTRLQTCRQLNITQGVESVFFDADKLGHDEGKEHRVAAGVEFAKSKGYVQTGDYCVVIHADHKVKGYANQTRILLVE
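Purified LmPK (0.1 nM) with 0.5 mM PEP and 0.1 mM ADP in imidazole buffer pH 7.2 with MgCl2/KCl, 1 h at room temperature. ATP formed was read by luciferase luminescence and normalized to no-enzyme and uninhibited controls.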
HCMV inh – inhibitors of human cytomegalovirus. HFF cells, HCMV-luciferase reporter, 72 h; active compounds read low. activity change, negative = inhibition, % at 57.5 µM. 410,000 tested, 4.5% active; in the data active = activity change below about -60%; inconclusive = no clear call, values can overlap the other calls; inactive = above about -39%
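Inhibition of viral replication was scored as loss of reporter luminescence in HFFs infected with HCMV-luciferase (MOI 1 PFU/cell) for 72 h; compounds tested at 2 doses, normalized to buffer and Salinomycin controls.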
VACV Venus inh – vaccinia inhibition (Venus reporter). Vaccinia virus Venus reporter expression, fluorescence. Potency, µM (highest dose often 36.5 µM), for inactives: top-dose activity change, negative = inhibition, usual class: inhibitors. 330,000 tested, 0.46% active; calls by dose curve; tested in A549 cells; note: potency is the fitted concentration of half-maximal effect; nearly all actives have a fitted effect of over 30% in size
The depositor's hits bear a star; i = inactive; ? = inconclusive; nt = no result shown. Shown are actives, neighbours in structure and some others; about 5% of the full set was active somewhere. Unless noted, calls come from the whole dose curve; as a rule, active = well fitted curve in the direction sought with a large enough effect; inconclusive = small, poorly fitted or top-dose-only effect, or another doubt; inactive = no such curve, though single readings can be large; an effect the other way counts as inactive or inconclusive. % is set by controls: 0 for no effect and ±100 for the full control effect.

SMILES	Tb PYK inh	VACV mCherry inh	LmPK inhibitor	HCMV inh	VACV Venus inh
CCOC(=O)Nc1nnc(-c2cccc(OC)c2)s1	-1%	0%	-4%	-66*	-15%
CC(=O)c1ccc(S(=O)(=O)Nc2cccc(S(=O)(=O)NC3=NCCC3)c2)cc1	-11%	i	-1%	-15	-5%
CCOC(=O)C1CCN(S(=O)(=O)c2ccccc2[N+](=O)[O-])CC1	-3%	nt	nt	-15	nt
Cn1c(C(C(=O)NCC2CCCO2)N(CCc2ccccc2)C(=O)Cn2nnc3ccccc32)nc2ccccc21 (stereo unspecified)	2%	i	2%	-65*	-15%
CCNc1ccc(S(=O)(=O)NCCN(C)C)cc1[N+](=O)[O-]	3%	nt	0%	23	nt
COc1ccc(C(=O)Nc2cccnc2)cc1S(=O)(=O)N1CCOCC1	nt	nt	-3%	9	nt
COc1cc(C(=O)NC(=S)Nc2ccccc2[N+](=O)[O-])cc(OC)c1OC	-3%	nt	2%	17	nt
COc1ccc(C(=O)C2CCCN(Cc3sc(N4CCCC4)nc3Cl)C2)c(OC)c1 (stereo unspecified)	-16%	nt	-3%	-72*	nt
CCOC(=O)C1CCN(CC(=O)c2c(C)[nH]c3cc(C)ccc23)CC1	3%	nt	-2%	30	15%
O=C(NC(c1ccccc1)c1ccc2ccccc2n1)C1CCN(CCOc2ccc(Cl)cc2)CC1 (stereo unspecified)	-3%	?	nt	-11	10µM*
COc1ccc(/C=C/C(=O)NCc2cn(C)nc2C)cc1COc1ccc(Cl)cc1Br	-7%	nt	9%	12	nt
Cc1cccc(OCC(=O)NCc2ccc(F)cc2)c1	-1%	nt	-6%	9	nt
CCN(c1ccccc1)S(=O)(=O)c1ccc(N2CCN(c3ccccc3O)CC2)nc1	0%	nt	nt	7	nt
Cc1cc(NC(=O)c2ccc(Br)c(S(=O)(=O)N3CCCC3)c2)no1	1%	-22%	-4%	-69*	-18%
C/C(=N\NC(=O)c1cc(C)nc2ccccc12)c1ccncc1	2%	i	0%	6	-28%
COc1ccc(S(=O)(=O)Nc2ccccc2C(=O)Nc2nc(-c3ccc(F)cc3)cs2)cc1OC	-7%	?	2%	-76*	?
Cc1oc2ccc(O)c(CN(C)Cc3ccccc3)c2c1C(=O)Nc1cccc(C(F)(F)F)c1	1%	-9%	nt	-79*	?
COc1cccc(NC(=O)Cn2cc(C(=O)c3ccccc3)c3ccccc32)c1	0%	-11%	nt	?	-13%
CCCCN(CC)S(=O)(=O)c1ccc(C(=O)N=c2sc3cc(NC(C)=O)ccc3n2C)cc1	1%	-1%	5%	-72*	-13%
COc1cccc2nc3c(C(=O)NCCN(C)C)cccc3cc12	-19%	3.5µM*	nt	-101*	4.5µM*
Cc1ccc(CNc2ncnc3[nH]ncc23)o1	nt	-2%	nt	nt	-19%
CCOc1ccc(N=Cc2c(C)[nH]n(-c3nc4ccccc4[nH]3)c2=O)cc1	?	-12%	22µM*	8	3%
Cc1ccc(Nc2ncc(C(=O)Nc3ccc(F)cc3F)c3ccccc23)cc1Cl	1%	-21%	nt	8	-14%
COc1ccc(N2CCN(S(=O)(=O)c3ccc(-c4cc(C(F)(F)F)on4)s3)CC2)cc1	-11%	-13%	nt	-38	-7%
COc1cccc(CC(=O)Nc2nc(-c3cccnc3)cs2)c1	-2%	i	2%	-62*	-24%
SMILES	Tb PYK inh	VACV mCherry inh	LmPK inhibitor	HCMV inh	VACV Venus inh
O=C(c1ccc2c(c1)N(Cc1ccc(Cl)cc1)C(=O)c1ccccc1S2(=O)=O)N1CCN(c2ccccn2)CC1	-1%	-14%	nt	-19	-17%
O=C1S/C(=C\c2ccccn2)C(=O)N1Cc1ccccc1F	-6%	-9%	2%	21	8%
CN(C)c1cc[n+](CC(=O)N2c3ccccc3Sc3ccccc32)cc1	-1%	i	-1%	-84*	-9%
O=C(NC1(Cc2ccccc2)CCN(Cc2ccc(-c3ccccc3)cc2)C1=O)c1ccccc1 (stereo unspecified)	-2%	11µM*	nt	-31	?
CN(CCNC(=O)C1CC(=O)N(c2ccc(F)c(Cl)c2)C1)Cc1ccccc1 (stereo unspecified)	-10%	-12%	-3%	-67*	-25%
O=C(CCc1nc(-c2ccccc2F)no1)NC1CCCCCC1	0%	nt	-4%	?	-8%
